Results taken from PubChem BioAssay AID624255 (Broad Institute, 2012).
Several values for one entry are separate records, joined by “and”; a condition that tells them apart may be missing. Equal values may be shown once. The whole screen tested about 77,000 compounds, of which about 4,600 (6%) were called active. Roughly 1% stayed inconclusive and do not appear here. The sample as a whole holds a higher share of actives than the screen did. Values without a mark were called inactive.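 How the source made its calls: active means mean inhibition above about 93%, with at least 55% of replicates each passing it (limit read from the data, passing the limit was not always enough); inconclusive means only one of those two conditions holds; inactive means neither condition holds.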

test: T. cruzi intracellular proliferation inhibitors, primary screen, cell-based, beta-gal Tulahuen parasites, NIH3T3 host, luminescence (AID 624255); conditions: T. cruzi beta-gal in NIH3T3, GalScreen luminescence, 90 h; at 8.34 µM; active compounds read high

Row | SMILES | inhibition
1 | CC(C)C#Cc1ccc2c(c1)O[C@@H](CN(C)CC1CCOCC1)[C@H](C)CN([C@H](C)CO)S2(=O)=O | 91.2%
2 | COc1cccc(S(=O)(=O)N2CCCCN3[C@H](C2)[C@@H](c2ccc(C4=CCCCC4)cc2)[C@@H]3CO)c1 | 51.4%
3 | CCS(=O)(=O)Nc1ccc2c(c1)C(=O)N(C)[C@H]1CC[C@H](CC(=O)Nc3ccccc3)O[C@@H]1CO2 | 49.6%
4 | COc1ccc(NC(=O)Nc2ccc3c(c2)C(=O)N([C@H](C)CO)C[C@H](C)[C@H](CN(C)S(=O)(=O)c2ccc(Cl)cc2)OCCCC[C@H](C)O3)cc1 | 115% (active)
5 | C[C@@H]1CCCCO[C@H](CN(C)CC2CC2)[C@@H](C)CN([C@H](C)CO)C(=O)c2cc(NC(=O)Nc3ccc(F)cc3)ccc2O1 | 18.3%
6 | COc1ccc(NC(=O)N[C@@H]2CC[C@H](CC(=O)NC3CCC3)O[C@H]2CO)cc1 | 16%
7 | CS(=O)(=O)N1[C@H](C#N)[C@H](c2ccc(C#CC3CC3)cc2)[C@H]1CO | 93%
8 | CCCNC(=O)N(C)C[C@H]1Oc2ncc(C#CC(C)C)cc2C(=O)N([C@@H](C)CO)C[C@@H]1C | 53.3%
9 | O=S(=O)(c1ccccc1)N1CCCCN2[C@H](C1)[C@H](c1ccc(-c3ccccc3)cc1)[C@@H]2CO | 94.7%
10 | C[C@H]1CN([C@@H](C)CO)S(=O)(=O)c2ccc(C3=CCCC3)cc2O[C@@H]1CN(C)Cc1ccccc1 | 99.6% (active)
11 | O=C(CC1CC1)N1[C@H](CO)[C@@H]2c3ccccc3N(S(=O)(=O)c3ccc(F)cc3)C[C@@H]21 | 18.3%
12 | CO[C@@H]1CN(C)C(=O)c2cc(NC(=O)c3ccccc3)ccc2OC[C@H](C)N(C(=O)CN(C)C)C[C@H]1C | -60.5%
13 | COc1cccc(-c2ccc3c(c2)[C@H]2[C@H](CCN2C(=O)c2ccc(F)cc2)[C@@H](CO)N3)c1 | 32.4%
14 | C[C@H]1CN([C@@H](C)CO)S(=O)(=O)c2ccc(-c3cccc(F)c3)cc2O[C@@H]1CN(C)C | -32.3% and -49.6%
15 | C[C@H]1CN([C@@H](C)CO)S(=O)(=O)c2ccc(C3=CCCCC3)cc2O[C@@H]1CN(C)Cc1ccccc1 | 117% (active)
16 | CCNC(=O)Nc1ccc2c(c1)C(=O)N(C)[C@@H]1CC[C@@H](CC(=O)NC3CCCCC3)O[C@H]1CO2 | 12.5%
17 | COc1cccc(NC(=O)N(C)C[C@H]2Oc3ncc(C4=CCCCC4)cc3C(=O)N([C@H](C)CO)C[C@H]2C)c1 | -8.07%
18 | COCC(=O)N(C)C[C@@H]1Oc2cc(C#CC3CC3)ccc2S(=O)(=O)N([C@H](C)CO)C[C@H]1C | -43%
19 | CS(=O)(=O)N1[C@@H](C#N)[C@H](c2ccc(C#CC3CCCCC3)cc2)[C@@H]1CO | 105% (active)
20 | O=C(Cc1ccccn1)NCC[C@H]1CC[C@H](NC(=O)Nc2ccc(F)cc2)[C@@H](CO)O1 | 10.8%
21 | C[C@@H]1CN([C@@H](C)CO)S(=O)(=O)c2ccc(C3=CCCCC3)cc2O[C@@H]1CN(C)C(=O)CN(C)C | 84.4%

Row | SMILES | inhibition
22 | N#Cc1cccc(-c2ccc3c(c2)[C@H]2[C@H](CCN2S(=O)(=O)c2ccc(F)cc2)[C@@H](CO)N3)c1 | 19.2%
23 | COc1ccccc1C#Cc1ccc([C@@H]2[C@H](CO)N3CCCCN(C(=O)C4CC4)C[C@@H]23)cc1 | 110% (active)
24 | CCCNC(=O)N1[C@H](C#N)[C@@H](c2ccc(C3=CCCC3)cc2)[C@H]1CO | -28.9%
25 | COc1cccc(NC(=O)C[C@@H]2CC[C@H]3[C@@H](COc4ccc(NC(=O)C5CCOCC5)cc4C(=O)N3C)O2)c1 | 24.1%
26 | C[C@@H](O)C#Cc1ccc([C@@H]2[C@H](CO)N3CCCCN(S(=O)(=O)c4ccccc4)C[C@@H]23)cc1 | 107% (active)
27 | C/C=C/c1ccc([C@H]2[C@@H](C#N)N(C(=O)CN3CCOCC3)[C@@H]2CO)cc1 | 80.8%
28 | COc1ccc(-c2ccc3c(c2)[C@H]2[C@H](CCN2S(=O)(=O)c2ccccc2F)[C@H](CO)N3)cc1 | 14.9%
29 | C[C@@H]1CN([C@H](C)CO)S(=O)(=O)c2ccc(C#CC(C)(C)O)cc2O[C@@H]1CN(C)Cc1ccccc1 | 34.1%
30 | C[C@@H]1CN([C@H](C)CO)S(=O)(=O)c2ccc(C#CC3CC3)cc2O[C@H]1CN(C)Cc1ccccc1F | 81.5%
31 | COCCNC(=O)C[C@H]1CC[C@H]2[C@H](COc3ccc(NC(=O)C4CCOCC4)cc3C(=O)N2C)O1 | 17.3%
32 | COc1ccc(S(=O)(=O)Nc2ccc3c(c2)C(=O)N([C@@H](C)CO)C[C@H](C)[C@@H](CN(C)Cc2ccc(C(F)(F)F)cc2)O3)cc1 | 105% (active)
33 | C[C@H]1CN([C@@H](C)CO)C(=O)c2cc(-c3cccc(F)c3)cnc2O[C@@H]1CN(C)S(C)(=O)=O | 36.8%
34 | CC=Cc1ccc2n(c1=O)C[C@H]1[C@H](CO)[C@@H](C(=O)NCc3ccncc3)N(Cc3cncnc3)[C@@H]21 (mixture of isomers) | 37.5%
35 | C[C@@H]1CCCCO[C@H](CN(C)C(=O)NC2CCCCC2)[C@H](C)CN([C@H](C)CO)C(=O)c2cc(NC(=O)Nc3ccc(F)cc3)ccc2O1 | 110% (active)
36 | COc1ccc(S(=O)(=O)N2CC[C@H]3[C@@H](CO)N(C)c4ccc(C#Cc5ccccc5OC)cc4[C@H]32)cc1 | 52%
37 | C[C@@H]1CCCCO[C@@H](CN(C)S(=O)(=O)c2ccc(F)cc2)[C@@H](C)CN([C@@H](C)CO)C(=O)c2cc(NC(=O)Nc3ccc(F)cc3)ccc2O1 | 55.8%
38 | CC(=O)N1[C@@H](CO)[C@H](c2ccccc2)[C@@H]1CN(C)C(=O)CN1CCOCC1 | 50.9%
39 | N#C[C@@H]1[C@H](c2ccc(C#Cc3ccccc3F)cc2)[C@H](CO)N1C(=O)C1CCCCC1 | 83.3%
40 | CO[C@H]1CN(C)C(=O)c2ccc(NC(C)=O)cc2OC[C@H](C)N(C(=O)c2ccccc2)C[C@H]1C | -19.6%
41 | COc1ccc(NC(=O)Nc2ccc3c(c2)C(=O)N([C@H](C)CO)C[C@H](C)[C@@H](CN(C)Cc2ccc(C(=O)O)cc2)OCCCC[C@H](C)O3)cc1 | 51%
42 | CCCC#Cc1cnc2c(c1)C(=O)N([C@H](C)CO)C[C@H](C)[C@H](CN(C)C(=O)c1cnccn1)O2 | -48.3%

Row | SMILES | inhibition
43 | CN1c2ccc(-c3ccccc3)cc2[C@@H]2[C@@H](CCN2C(=O)NC2CCCC2)[C@H]1CO | 6.51%
44 | C[C@@H]1CCCCO[C@@H](CN(C)S(=O)(=O)c2ccc(Cl)cc2)[C@H](C)CN([C@@H](C)CO)C(=O)c2cc(NC(=O)Cc3ccccc3)ccc2O1 | 98.6% (active)
45 | C[C@@H]1CN([C@H](C)CO)C(=O)c2cc(C#CCN(C)C)cnc2O[C@H]1CN(C)C(=O)NC1CCCC1 | -10.7%
46 | CCCNC(=O)C[C@@H]1CC[C@H]2[C@H](COc3ccc(NC(=O)c4ccc(Cl)cc4)cc3C(=O)N2C)O1 | 29.6%
47 | CCC(=O)N1CCCCN2[C@H](C1)[C@@H](c1ccc(/C=C/c3ccccc3)cc1)[C@@H]2CO | 105% (active)
48 | CCN1[C@@H]2Cn3c(ccc(-c4cccnc4)c3=O)[C@H]1[C@@H](C(=O)NC1CCCCC1)[C@@H]2CO | -16.4%
49 | CCCNC(=O)[C@H]1[C@H](CO)[C@H]2Cn3c(ccc(C4=CCCC4)c3=O)[C@H]2N1C(=O)CC | 6.67%
50 | C[C@@H]1CN([C@@H](C)CO)S(=O)(=O)c2ccc(C#Cc3cccc(F)c3)cc2O[C@H]1CN(C)S(=O)(=O)c1cn(C)cn1 | 61.3% and -15.4%
51 | C[C@@H]1CN([C@H](C)CO)C(=O)c2cccc(NS(=O)(=O)c3cn(C)cn3)c2O[C@H]1CN(C)CC1CC1 | 27.4%
52 | CCCC#Cc1ccc2c(c1)O[C@@H](CN(C)C(=O)CC)[C@H](C)CN([C@H](C)CO)S2(=O)=O | 68.6%
53 | COc1ccc(-c2ccc3c(c2)[C@@H]2[C@@H](CCN2C(=O)Cc2ccccn2)[C@H](CO)N3C)cc1 | 90.9% (active)
54 | CCCC(=O)Nc1ccc2c(c1)OC[C@H](C)N(CCC)C[C@@H](C)[C@@H](OC)CN(C)C2=O | -74.1%
55 | O=C(NCC1CCCCC1)[C@H]1[C@H](CO)[C@H]2Cn3c(cccc3=O)[C@H]2N1C(=O)CC1CC1 | 101% (active)
56 | O=C(C[C@@H]1C[C@H]2c3cc(NS(=O)(=O)c4ccc(F)cc4)ccc3O[C@H]2[C@H](CO)O1)NC1CCCC1 | -34%
57 | C[C@H]1CCCCO[C@H](CN(C)CC2CCCCC2)[C@@H](C)CN([C@@H](C)CO)C(=O)c2cc(NS(=O)(=O)c3ccc(Cl)cc3)ccc2O1 | 88%
58 | C/C=C/c1ccc([C@@H]2[C@@H](CO)N(C(C)=O)[C@H]2CN(C)C(=O)CN(C)C)cc1 | -6.45%
59 | C[C@@H]1CN([C@@H](C)CO)S(=O)(=O)c2ccc(/C=C/c3ccccc3)cc2O[C@H]1CN(C)Cc1ccccc1 | 107% (active)
60 | COc1ccccc1C#Cc1ccc([C@@H]2[C@H](CO)N3CCCCN(CCC(F)(F)F)C[C@@H]23)cc1 | 42.4%
61 | CN(C)CC(=O)Nc1ccc2c(c1)[C@@H]1C[C@H](CC(=O)NCC3CC3)O[C@@H](CO)[C@@H]1O2 | -19.8%
